High-throughput results deposited in PubChem BioAssay by National Center for Advancing Translational Sciences (NCATS).
KDM5B inh = KDM5B demethylase inhibition; Q9UGL1; KDM5B demethylase, FDH-coupled NADH fluorescence (FDH is formaldehyde dehydrogenase); Potency, µM (doses to about 57.7 µM), most hits filed as inhibitors; actives 2.6% (n = 220,000); active means well fitted inhibition curve with a large enough effect; inconclusive means small, poorly fitted or top-dose-only effect; inactive means no such curve, though single readings can be large or run the other way; further: nearly all actives have a fitted effect of over 70% in size
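qHTS format, multiple compound concentrations. Buffer 50 mM HEPES pH 7.5/0.01% Tween-20; 200 nM KDM5BΔAP final; 10 min compound preincubation; substrate-mix levels 12.5 µM peptide, 25 µM α-KG, 0.25 mM NAD⁺; 30 min RT; ΔRFU.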
IP6K1 inh = inhibitors of human IP6K1. activity change, % (series mostly up to about 58 µM). actives 0.81% (n = 140,000). IP6K1 kinase, ADP-Glo luminescence, 2 h; active compounds read low. AID 1645851; in the data active means activity change below about -25%
Target sequence (Q92551 whole entry, looked up): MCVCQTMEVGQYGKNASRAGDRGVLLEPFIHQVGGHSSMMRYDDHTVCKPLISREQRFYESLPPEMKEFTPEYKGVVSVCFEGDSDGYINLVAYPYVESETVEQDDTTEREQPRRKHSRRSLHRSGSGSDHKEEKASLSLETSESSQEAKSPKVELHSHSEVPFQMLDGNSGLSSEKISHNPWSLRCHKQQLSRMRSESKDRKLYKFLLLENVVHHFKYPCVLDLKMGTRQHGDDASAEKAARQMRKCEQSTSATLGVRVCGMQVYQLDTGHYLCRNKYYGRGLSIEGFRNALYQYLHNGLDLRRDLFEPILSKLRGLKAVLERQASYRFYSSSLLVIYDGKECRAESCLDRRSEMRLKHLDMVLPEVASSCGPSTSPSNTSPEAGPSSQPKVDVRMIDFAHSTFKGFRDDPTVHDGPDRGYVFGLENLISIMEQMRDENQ
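ADP-Glo luminescence measures ADP made by human IP6K1 during a 2 h RT reaction with ATP/IP6 (mix at 1.3 mM/130 uM); top library doses 57.5 and 19.1 uM final.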
Numbers stand for hits; . = inactive; ? = inconclusive; / = no result shown. Shown are actives, neighbours in structure and some others; about 2.8% of the full set was active somewhere.

SMILES	KDM5B inh	IP6K1 inh
COc1ccc2[nH]c3c(c2c1)CCNC31CCN(C(=O)Cn2c(=O)oc3ccccc32)CC1	20µM	.
Cc1cccc(-c2nc3ccccc3c(=O)n2CCCN2CCOCC2)c1	.	/
COc1cccc(-c2cc(C(=O)NCc3c(C)cc(C)[nH]c3=O)c3c(c2)N(C(C)C)CCO3)c1OC	28µM	.
O=C(c1ccc2ncccc2c1)N1CCc2c(nc3cc[nH]n3c2=O)C1	?	.
Cc1ccc(-c2cc3c(=O)n(CCNC(=O)c4cccc5[nH]ccc45)ccn3n2)cc1C	28.2µM	.
COC(=O)N(C)Cc1cccc(N2CCN(C(=O)c3c(Cl)cccc3Cl)CC2)c1F	/	.
COc1cccc(Cn2c(C)c(CNCc3cccc(C)c3)c(C(=O)O)c2C)c1	.	.
O=C(Nc1c(NCc2ccccc2)c2ccccc2oc1=O)c1ccc(Br)cc1	.	/
CC(C)(C)C(=O)NC1CCN(c2ccc3nnc(C4CC4)n3n2)C1 (stereo unspecified)	/	.
Cc1cc(C)c(CNC(=O)c2cc(-c3ccccc3O)cc3c2OCCN3C(C)C)c(=O)[nH]1	25µM	.
COc1ccc(-c2ccc3nc(-c4cccc(Cl)c4)oc3c2)c(OC)c1OC	7.9µM	.
CC(C)C(=O)N(C)Cc1cc(=O)[nH]c2ccccc12	.	/
COc1nc(C(=O)N2CCOCC2(C)C)cc2ccccc12	.	/
COc1ccccc1Nc1ccnc(N2CCCC(C(=O)N3CCCCC3)C2)n1 (stereo unspecified)	/	.
O=C(NCc1ccccc1)NCC1CCCN(Cc2ccccn2)C1 (stereo unspecified)	.	.
O=C1NC2(CCCN(Cc3ccc(F)cc3)C2)COc2ccccc21 (stereo unspecified)	25µM	.
O=C(NC1CCCCCC1)c1ccc2nccn2c1	28µM	.
COCCNc1ncc(-c2ccc(OC)cc2)c2c1OCC2	35µM	.
OCc1cnc2ccccc2c1	.	/
O=C(NCc1cccnc1)c1ccc2oc(-c3ccc(C(F)(F)F)cc3)nc2c1	.	.
Fc1ccc(Cc2nc3nccc(-c4cccnc4)n3n2)cc1	.	.
COC(=O)C1=C(C)N(c2cccc(C)c2)C(=S)NC1c1ccc(C)s1 (stereo unspecified)	.	/
O=c1cc(-c2ccccn2)oc2c(-c3cn[nH]c3)nccc12	?	.
CCC(O)c1cc2n(n1)CCN(C(=O)c1nc(N)nc3c1CCCC3)C2 (stereo unspecified)	28µM	.
Cc1cc(C)c(CNC(=O)c2cc(-c3cccc4[nH]ccc34)cc3ncn(C)c23)c(=O)[nH]1	?	.
SMILES	KDM5B inh	IP6K1 inh
CCCc1noc(-c2ccn3c(CNC(=O)c4ccco4)nnc3c2)n1	28µM	.
O=C(N/N=C/c1ccccc1Br)c1ccc(Br)s1	.	/
Cn1nc(-c2nncn2CC2CC2)c2c1CCN(C(=O)C1CC1)C2	.	.
CC(C)(C)c1nnc2ccc(C(=O)NCc3cccc(Cl)c3)cn12	/	.
Cc1ccc(S(=O)(=O)N(C)C(C)c2cc3ccccc3o2)cc1 (stereo unspecified)	.	/
COc1ccc(-c2cc3c(=O)n(CCNC(=O)c4ccc(C)c(F)c4)ccn3n2)cc1	?	.
O=C(c1nc(-c2ccc(F)cc2)c2ccccn12)N1CCOCC1	32µM	.
Cc1ccccc1CN1Cc2nc(-c3ccc4c(c3)OCO4)ccc2OCC1=O	35µM	.
O=C(COC(=O)C1CC2CCCC(C1)C2=O)Nc1ccc([N+](=O)[O-])cc1C(F)(F)F (stereo unspecified)	.	/
COCCN(C)C(=O)c1ccc2c(c1)NC(C)(CCCCc1ccccc1)CO2 (stereo unspecified)	.	.
COc1ccc(-c2ccc3nc(-c4cc(F)cc(F)c4)oc3c2)c(OC)c1OC	.	.
COc1ccc(-c2cc3c(nc2OC)nc(CC2CC2)n3C)cc1	35µM	.
Cc1noc(C)c1-c1cc2c(cc(-c3ccccc3)n2C)c(N2CCOCC2)n1	22µM	.
Nc1ccccc1C1CC1(Cl)Cl (stereo unspecified)	.	/
COC(=O)c1cc(CNC(=O)Nn2cnc3ccccc32)ccc1OC	.	/
Nc1cc(=O)[nH]c(SCc2ccccc2F)n1	.	/
COc1cc(/C=C(\C#N)c2nc3ccc(C)cc3[nH]2)cc(Br)c1OC	.	/
CCC1CN(C(=O)Nc2cc(OC)cc(OC)c2)c2ccccc2S1 (stereo unspecified)	.	.
O=C(NCc1nnc2c(-c3nc(C4CC4)no3)cccn12)c1cc(F)ccc1F	28µM	.
